For some assays here: Results with a measured potency or affinity are listed apart.
Assays:
Parameters in all cases: scale not given: direction of the effect not stated beside the values
[1] = molecular target: Protein translocase subunit SecA (Escherichia coli (strain K12)) (UniProt P10408); assay: Assay to Identify E. coli SecA ATPase Inhibitors; type: functional; details: 30 µM
[2] = molecular target: T1, Ubiquitin-activating enzyme e1, putative (Leishmania donovani (strain BPK282A1)) (UniProt E9BSI1); assay: Leishmania donovani Ubiquitin Activating Enzyme (LdE1); type: functional; details: 30 µM
T1 sequence (whole entry): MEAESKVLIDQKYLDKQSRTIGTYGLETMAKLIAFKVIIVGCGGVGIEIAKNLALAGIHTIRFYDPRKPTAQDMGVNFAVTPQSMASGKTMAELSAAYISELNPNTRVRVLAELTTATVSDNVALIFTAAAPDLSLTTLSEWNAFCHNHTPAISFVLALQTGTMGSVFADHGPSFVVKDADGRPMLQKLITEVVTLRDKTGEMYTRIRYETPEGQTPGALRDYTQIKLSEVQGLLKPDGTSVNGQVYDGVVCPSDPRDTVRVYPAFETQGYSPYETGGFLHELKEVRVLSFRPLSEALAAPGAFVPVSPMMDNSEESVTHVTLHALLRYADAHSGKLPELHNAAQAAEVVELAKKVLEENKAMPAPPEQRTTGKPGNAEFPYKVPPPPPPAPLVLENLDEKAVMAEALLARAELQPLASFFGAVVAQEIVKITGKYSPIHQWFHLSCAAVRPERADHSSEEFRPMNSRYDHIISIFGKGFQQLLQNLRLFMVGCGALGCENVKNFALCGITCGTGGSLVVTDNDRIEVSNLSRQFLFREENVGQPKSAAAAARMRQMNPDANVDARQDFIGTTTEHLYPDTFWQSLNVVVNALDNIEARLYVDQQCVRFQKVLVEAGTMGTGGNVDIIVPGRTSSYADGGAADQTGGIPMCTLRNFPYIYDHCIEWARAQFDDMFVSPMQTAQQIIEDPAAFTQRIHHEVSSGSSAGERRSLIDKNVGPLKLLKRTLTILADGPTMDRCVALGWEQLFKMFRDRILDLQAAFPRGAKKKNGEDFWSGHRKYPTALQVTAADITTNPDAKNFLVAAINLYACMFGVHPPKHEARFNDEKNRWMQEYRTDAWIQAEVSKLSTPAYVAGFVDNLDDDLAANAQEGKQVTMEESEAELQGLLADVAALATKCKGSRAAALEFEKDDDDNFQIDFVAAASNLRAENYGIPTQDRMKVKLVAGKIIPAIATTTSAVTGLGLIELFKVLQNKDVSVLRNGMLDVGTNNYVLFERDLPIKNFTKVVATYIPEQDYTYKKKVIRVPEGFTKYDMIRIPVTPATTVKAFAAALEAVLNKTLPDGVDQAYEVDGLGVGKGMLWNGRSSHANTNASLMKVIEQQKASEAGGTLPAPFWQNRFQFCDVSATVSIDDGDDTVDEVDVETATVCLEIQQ

[3] = molecular target: Sialic acid-binding Ig-like lectin 9 (Homo sapiens) (UniProt Q9Y336); assay: Hs-Siglec9 ALPHAscreen SOP 20170721; details: 10 µM
[4] = system: Trypanosoma cruzi; assay: Trypanosoma cruzi phosphomannomutase and mannose-1-phosphate guanylyltransferase assay; type: functional; details: 10 µM
[5] = molecular target: T2, Arginase-2, mitochondrial (Homo sapiens) (UniProt P78540); assay: in vitro enzyme assay to detect the production of urea directly proportional to the activity of Arginase II; type: functional; details: 33.3 µM; further: in the data most compounds retested in dose-response had high values
T2 sequence (whole entry): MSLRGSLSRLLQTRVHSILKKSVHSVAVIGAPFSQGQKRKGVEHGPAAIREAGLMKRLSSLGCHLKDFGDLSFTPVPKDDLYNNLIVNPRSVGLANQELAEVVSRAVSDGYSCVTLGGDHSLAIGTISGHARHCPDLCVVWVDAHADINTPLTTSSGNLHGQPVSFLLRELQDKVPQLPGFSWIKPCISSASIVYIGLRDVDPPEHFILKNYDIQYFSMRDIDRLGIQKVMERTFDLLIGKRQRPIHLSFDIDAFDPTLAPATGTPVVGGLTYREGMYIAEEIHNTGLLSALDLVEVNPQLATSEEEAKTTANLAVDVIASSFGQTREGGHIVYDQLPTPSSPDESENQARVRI

[6] = molecular target: T3, Proteasome subunit beta (Trypanosoma cruzi) (UniProt O96673); assay: Trypanosoma cruzi proteasome chymotrypsin-like activity (TcProtChymo) assay.; further: in the data most compounds retested in dose-response had high values; type: functional; details: 9.37 µM
T3 sequence (whole entry): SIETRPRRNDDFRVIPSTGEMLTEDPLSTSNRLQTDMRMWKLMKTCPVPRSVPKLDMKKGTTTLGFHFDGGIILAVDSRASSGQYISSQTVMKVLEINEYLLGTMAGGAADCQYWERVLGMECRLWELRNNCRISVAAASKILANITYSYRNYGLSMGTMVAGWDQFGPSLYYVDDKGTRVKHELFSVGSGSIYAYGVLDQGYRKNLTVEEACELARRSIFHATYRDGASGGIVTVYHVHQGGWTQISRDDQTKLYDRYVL

[7] = species: Homo sapiens; assay: To identify inhibition of the IFN signalling (Jak-Stat) pathway via expression of an eGFP reporter gene under the control of an IFN-stimulated response element (ISRE) containing MxA promoter.; type: functional; details: 30 µM
[8] = molecular target: T4, Tyrosyl-tRNA synthetase, putative (Trypanosoma cruzi (strain CL Brener)) (UniProt Q4DSP6); assay: Trypanosoma cruzi tyrosyl tRNA synthetase (TcYRS) _High Tyrosine SOP; type: functional; details: 30 µM; further: in the data most compounds retested in dose-response had high values
T4 sequence (whole entry): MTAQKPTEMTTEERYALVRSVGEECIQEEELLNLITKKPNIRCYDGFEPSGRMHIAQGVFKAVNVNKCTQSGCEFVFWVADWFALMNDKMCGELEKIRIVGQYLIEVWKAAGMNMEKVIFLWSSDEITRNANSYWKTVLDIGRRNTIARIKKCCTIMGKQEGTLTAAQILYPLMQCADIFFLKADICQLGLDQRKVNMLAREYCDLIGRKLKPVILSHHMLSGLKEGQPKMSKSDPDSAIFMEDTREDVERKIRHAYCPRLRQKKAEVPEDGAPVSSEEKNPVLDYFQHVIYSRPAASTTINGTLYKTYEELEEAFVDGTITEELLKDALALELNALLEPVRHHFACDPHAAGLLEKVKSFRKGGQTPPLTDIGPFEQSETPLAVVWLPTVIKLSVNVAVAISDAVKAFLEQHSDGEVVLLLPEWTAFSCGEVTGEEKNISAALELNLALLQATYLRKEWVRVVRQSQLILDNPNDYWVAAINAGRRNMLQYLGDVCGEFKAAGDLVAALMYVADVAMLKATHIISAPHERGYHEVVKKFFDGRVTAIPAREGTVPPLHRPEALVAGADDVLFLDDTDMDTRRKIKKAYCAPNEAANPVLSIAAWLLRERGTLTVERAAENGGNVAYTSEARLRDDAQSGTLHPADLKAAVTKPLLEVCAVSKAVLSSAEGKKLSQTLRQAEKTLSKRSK

[9] = molecular target: T4, Tyrosyl-tRNA synthetase, putative (Trypanosoma cruzi (strain CL Brener)); assay: Trypanosoma cruzi tyrosyl tRNA synthetase (TcYRS) SOP; type: functional; details: 30 µM
[10] = molecular target: Chromo domain-containing protein 1 (Saccharomyces cerevisiae (strain ATCC 204508 / S288c) (Baker's yeast)) (UniProt P32657); assay: ScCHD-1 Enzyme Inhibition Assay; type: functional; details: 30 µM; further: in the data most compounds retested in dose-response had high values
Sequence of Chromo domain-containing protein 1 (Saccharomyces cerevisiae (strain ATCC 204508 / S288c) (Baker's yeast)) (P32657 whole entry, the tested form may be a part): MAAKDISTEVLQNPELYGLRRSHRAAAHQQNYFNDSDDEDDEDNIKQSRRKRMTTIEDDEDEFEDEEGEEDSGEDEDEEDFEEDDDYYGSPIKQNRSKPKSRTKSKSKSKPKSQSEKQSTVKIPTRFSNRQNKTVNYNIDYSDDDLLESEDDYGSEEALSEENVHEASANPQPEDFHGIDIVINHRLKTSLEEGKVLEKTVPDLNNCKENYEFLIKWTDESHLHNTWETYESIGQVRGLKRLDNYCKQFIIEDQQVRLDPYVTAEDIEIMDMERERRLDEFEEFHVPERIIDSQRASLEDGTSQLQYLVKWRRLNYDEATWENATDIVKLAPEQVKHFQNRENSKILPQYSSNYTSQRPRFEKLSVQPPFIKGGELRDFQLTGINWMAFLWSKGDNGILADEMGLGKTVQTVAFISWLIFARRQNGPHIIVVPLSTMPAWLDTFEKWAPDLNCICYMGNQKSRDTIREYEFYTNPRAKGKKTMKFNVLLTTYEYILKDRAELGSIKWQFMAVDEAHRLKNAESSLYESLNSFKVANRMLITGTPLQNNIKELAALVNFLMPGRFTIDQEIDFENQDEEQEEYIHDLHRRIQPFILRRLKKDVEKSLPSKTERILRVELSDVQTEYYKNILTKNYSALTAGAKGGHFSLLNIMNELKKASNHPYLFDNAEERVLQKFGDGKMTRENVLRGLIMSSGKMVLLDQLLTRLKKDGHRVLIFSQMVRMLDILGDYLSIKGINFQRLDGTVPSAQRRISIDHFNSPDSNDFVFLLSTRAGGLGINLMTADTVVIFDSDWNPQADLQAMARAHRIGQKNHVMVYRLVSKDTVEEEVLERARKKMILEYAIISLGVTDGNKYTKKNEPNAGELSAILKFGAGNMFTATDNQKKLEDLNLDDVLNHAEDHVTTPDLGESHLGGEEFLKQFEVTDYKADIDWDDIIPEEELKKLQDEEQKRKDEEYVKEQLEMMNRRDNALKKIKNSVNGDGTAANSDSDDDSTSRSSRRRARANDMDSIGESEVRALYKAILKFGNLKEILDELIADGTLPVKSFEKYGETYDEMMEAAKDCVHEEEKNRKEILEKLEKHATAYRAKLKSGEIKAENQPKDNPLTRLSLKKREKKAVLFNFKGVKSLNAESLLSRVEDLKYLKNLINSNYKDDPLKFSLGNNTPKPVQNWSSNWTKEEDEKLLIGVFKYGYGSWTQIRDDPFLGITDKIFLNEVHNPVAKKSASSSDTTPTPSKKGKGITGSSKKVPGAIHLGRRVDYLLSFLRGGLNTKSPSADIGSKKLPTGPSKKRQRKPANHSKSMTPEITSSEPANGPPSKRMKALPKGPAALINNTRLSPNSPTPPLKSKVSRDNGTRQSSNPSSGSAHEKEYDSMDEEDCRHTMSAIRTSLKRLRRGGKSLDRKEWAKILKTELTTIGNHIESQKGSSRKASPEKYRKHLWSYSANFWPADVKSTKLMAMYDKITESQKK

Sequence of Protein translocase subunit SecA (Escherichia coli (strain K12)) (P10408 whole entry): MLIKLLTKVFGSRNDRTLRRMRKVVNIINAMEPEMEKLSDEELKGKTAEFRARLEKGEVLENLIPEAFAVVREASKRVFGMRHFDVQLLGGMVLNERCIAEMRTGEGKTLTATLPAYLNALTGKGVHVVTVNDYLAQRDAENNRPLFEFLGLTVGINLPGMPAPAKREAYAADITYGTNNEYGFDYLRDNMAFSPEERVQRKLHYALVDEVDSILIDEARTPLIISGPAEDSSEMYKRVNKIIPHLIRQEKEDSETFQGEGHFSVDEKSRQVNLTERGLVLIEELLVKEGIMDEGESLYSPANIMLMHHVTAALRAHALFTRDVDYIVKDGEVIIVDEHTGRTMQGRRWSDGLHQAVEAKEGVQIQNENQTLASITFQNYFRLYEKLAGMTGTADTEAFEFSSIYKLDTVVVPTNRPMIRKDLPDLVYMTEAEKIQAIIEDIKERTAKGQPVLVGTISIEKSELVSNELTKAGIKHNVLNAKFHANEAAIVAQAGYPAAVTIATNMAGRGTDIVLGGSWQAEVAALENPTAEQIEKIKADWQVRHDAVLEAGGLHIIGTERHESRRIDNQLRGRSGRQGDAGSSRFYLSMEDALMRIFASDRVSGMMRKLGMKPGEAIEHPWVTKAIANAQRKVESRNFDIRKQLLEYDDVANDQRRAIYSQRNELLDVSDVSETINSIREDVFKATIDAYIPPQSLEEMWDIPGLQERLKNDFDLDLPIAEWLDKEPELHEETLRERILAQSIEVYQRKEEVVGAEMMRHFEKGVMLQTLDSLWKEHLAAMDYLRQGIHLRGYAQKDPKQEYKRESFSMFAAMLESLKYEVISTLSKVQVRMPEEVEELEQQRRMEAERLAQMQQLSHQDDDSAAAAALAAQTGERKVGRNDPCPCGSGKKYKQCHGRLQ
Sequence of Sialic acid-binding Ig-like lectin 9 (Homo sapiens) (Q9Y336 whole entry): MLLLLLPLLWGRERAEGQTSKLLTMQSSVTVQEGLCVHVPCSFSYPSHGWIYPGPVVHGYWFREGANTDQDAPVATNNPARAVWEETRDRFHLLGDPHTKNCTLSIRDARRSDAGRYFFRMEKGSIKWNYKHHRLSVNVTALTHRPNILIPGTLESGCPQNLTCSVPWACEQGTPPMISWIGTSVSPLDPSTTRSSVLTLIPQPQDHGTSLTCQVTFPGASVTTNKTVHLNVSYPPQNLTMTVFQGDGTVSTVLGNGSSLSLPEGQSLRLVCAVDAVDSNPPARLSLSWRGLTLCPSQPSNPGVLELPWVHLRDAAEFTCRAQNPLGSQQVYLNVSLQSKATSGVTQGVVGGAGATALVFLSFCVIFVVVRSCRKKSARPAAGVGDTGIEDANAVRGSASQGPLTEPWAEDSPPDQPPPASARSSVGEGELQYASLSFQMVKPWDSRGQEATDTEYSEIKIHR

| SMILES | Percent Effect [1] [%] | Percent Effect [2] [%] | Percent Effect [3] [%] | Percent Effect [4] [%] | Percent Effect [5] [%] | Percent Effect [6] [%] | Percent Effect [7] [%] | Percent Effect [8] [%] | Percent Effect [9] [%] | Percent Effect [10] [%] |
| --- | --- | --- | --- | --- | --- | --- | --- | --- | --- | --- |
| CC(NC(=O)CN(C)S(C)(=O)=O)c1nnc2n1CCCCC2 (stereo not given) | 1.95 | 13 | 1.1 | -4.48 | -15 | 17.2 | 26.4 | -0.98 | 4.71 | -8.79 |
| Cc1cc(-c2nn(C)c(Cl)c2CN2Cc3ccccc3C(O)C2)no1 (stereo not given) | -0.14 | 24.3 | 18.2 | 11.2 | 20.6 | 6.34 | 47.5 | 3.72 | 4.88 | -1.98 |
| Cc1cc(CN(C)C(=O)c2ccnc(N(C)C)c2)no1 | -2.33 | 8 | 1.08 | -5.82 | 2.22 | 4.67 | 9.46 | 3.68 | 10.3 | -13.6 |
| COC(=O)COc1cccc(NS(=O)(=O)c2cc(C(=O)O)cs2)c1 | -0.923 | 17.9 | -17.3 | 4.41 | -2.87 | 17.5 | 22.9 | 1.44 | 20.5 | -7.25 |
| CC(c1nc(C2CC2)no1)N1CCN(Cc2ccsc2)CC1 (stereo not given) | -4.58 | 2.56 | 2.79 | 1.97 | -1.64 | 3.67 | 3.35 | 4.31 | 8.43 | -5.15 |
| COc1cc(CNCc2ccc(NC(=O)NC(C)C)cc2)cc(OC)c1 | -1.27 | 15.6 | 5.02 | 6.9 | 10.4 | 16.1 | 33.6 | 8.82 | 30.6 | -10.7 |
| O=C(c1ccc(OCC2CC2)nc1)N1CCCC(n2cncn2)C1 (stereo not given) | -1.42 | 10.3 | -4.65 | -3.1 | 7.79 | 9.13 | 19.1 | 5.26 | 13.2 | -4.21 |
| Cn1ccc(C(=O)NCc2cccc(NC(=O)C3CCC3)c2)cc1=O | -3.75 | 26 | 5.5 | 4.48 | -1.84 | 12.3 | 12 | 2.94 | 21.2 | -9.82 |

— ChEMBL document CHEMBL3988442, “University of Dundee, Small-Polar-MMV Screening Library” (2021)
